Records with an inconclusive call do not appear. Activity calls are given as the source filed them. Unless noted, the call rests on the fitted dose curve; in most records, active means well fitted curve in the direction sought with a large enough effect; inconclusive means small, poorly fitted or top-dose-only effect, or another doubt; inactive means no such curve, though single readings can be large; an effect the other way counts as inactive or inconclusive.
Key:
[1] = qHTS for Inhibitors of Plasmodium falciparum (DD2) proliferation (AID 504314);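 further: parasite DNA measured by SYBR Green fluorescence after red cell lysis; plate controls were DMSO vehicle for no effect and artemisinin wells for full effect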
Outline: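 Erythrocytes infected with P. falciparum Dd2 (0.3% parasitemia, 2.5% hematocrit) exposed to compound 72 h at 37C, 5% CO2. Parasite DNA quantified by SYBR Green fluorescence after saponin/Triton lysis overnight; normalized to 0.29 uM artemisinin and DMSO.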

[2] = qHTS for Inhibitors of Plasmodium falciparum (GB4) proliferation (AID 504315);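 further: 0% = DMSO vehicle and -100% = 0.29 µM artemisinin control; nearly all actives have a fitted effect of over 50% in size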
Outline: (§1)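 Erythrocytes infected with P. falciparum line (0.3% parasitemia, 2.5% hematocrit final) incubated with compounds 72 h at 37 °C, 5% CO2; SYBR Green lysis buffer added, fluorescence read next day. Normalized to 0.29 uM artemisinin and DMSO.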

[3] = qHTS for Inhibitors of Plasmodium falciparum (7G8) proliferation (AID 504316);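 further: series mostly up to about 6.7 µM; 0% = DMSO vehicle and -100% = 0.29 µM artemisinin full kill; nearly all actives have a fitted effect of over 65% in size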
Outline: as §1

[4] = qHTS for Inhibitors of Plasmodium falciparum (HB3) proliferation (AID 504318);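 further: 0% = DMSO vehicle and -100% = artemisinin control; nearly all actives have a fitted effect of over 60% in size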
Outline: as §1

[5] = qHTS for Inhibitors of Plasmodium falciparum (CP250) proliferation (AID 504320);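 further: plate controls were DMSO vehicle for no effect and 0.29 µM artemisinin control for full effect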
Outline: as §1

[6] = molecular target: Atrial natriuretic peptide receptor 1 (Homo sapiens) (UniProt P16066); assay: Natriuretic polypeptide receptor (hNpr1) antagonism - Pilot CMLD screen (AID 1347052; calls by dose curve;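 further: HEK293 cells with hNpr1 stimulated by hNppA peptide at 0.1 nM; cGMP level read as GloSensor luciferase luminescence after agonist stimulation; series mostly up to about 9.2 µM; on the % scale 0 is the no-effect control and ±100 the full control effect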)
Atrial natriuretic peptide receptor 1 (Homo sapiens), sequence (P16066 whole entry, looked up): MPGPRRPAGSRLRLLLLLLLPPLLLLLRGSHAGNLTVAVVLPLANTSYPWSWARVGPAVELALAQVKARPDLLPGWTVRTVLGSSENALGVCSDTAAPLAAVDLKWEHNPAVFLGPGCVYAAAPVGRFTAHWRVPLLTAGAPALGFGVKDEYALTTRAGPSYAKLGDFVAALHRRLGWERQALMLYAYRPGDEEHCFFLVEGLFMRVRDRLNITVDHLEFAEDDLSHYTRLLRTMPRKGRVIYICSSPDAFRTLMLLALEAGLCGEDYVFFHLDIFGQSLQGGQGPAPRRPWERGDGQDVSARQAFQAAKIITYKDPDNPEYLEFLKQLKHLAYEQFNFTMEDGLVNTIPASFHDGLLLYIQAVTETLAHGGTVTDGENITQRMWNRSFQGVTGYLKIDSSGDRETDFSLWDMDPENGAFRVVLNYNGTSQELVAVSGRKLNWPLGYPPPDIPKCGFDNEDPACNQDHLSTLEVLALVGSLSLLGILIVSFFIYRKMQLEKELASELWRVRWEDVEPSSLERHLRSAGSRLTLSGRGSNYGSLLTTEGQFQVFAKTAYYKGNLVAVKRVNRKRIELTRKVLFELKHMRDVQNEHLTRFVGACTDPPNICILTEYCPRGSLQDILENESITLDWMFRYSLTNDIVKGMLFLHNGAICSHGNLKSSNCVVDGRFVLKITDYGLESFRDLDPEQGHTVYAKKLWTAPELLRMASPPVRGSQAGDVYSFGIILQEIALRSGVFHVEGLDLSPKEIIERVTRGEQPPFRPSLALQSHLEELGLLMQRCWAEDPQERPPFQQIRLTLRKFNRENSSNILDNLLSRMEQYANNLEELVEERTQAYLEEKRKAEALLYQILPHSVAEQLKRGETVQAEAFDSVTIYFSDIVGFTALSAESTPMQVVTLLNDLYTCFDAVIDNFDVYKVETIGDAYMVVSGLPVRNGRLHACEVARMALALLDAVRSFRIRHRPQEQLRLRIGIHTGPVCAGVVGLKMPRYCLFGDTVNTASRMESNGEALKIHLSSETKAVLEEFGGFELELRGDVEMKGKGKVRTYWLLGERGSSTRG

C[C@@H]1C=CCCO[C@]12C(=O)Nc1ccccc12
inactive: Potency [1] | Potency [2] | Potency [3] | Potency [4] | Potency [5] | Potency [6]

CCCCC1=CC2=C(c3ccco3)C(=O)C(C)(OC(=O)c3ccc(OC)cc3)C(=O)C2=CN1c1ccc(OC)cc1 (stereo not given)
inactive: activity, negative = inhibition [1] -0.773% [at 1.12 µM] | Potency [2] | Potency [3] | Potency [4] | Potency [5] | Potency [6]

C=CCCCN1C=C(C(C)=O)C(c2ccccc2)NC1=O (stereo not given)
inactive: Potency [1] | Potency [2] | Potency [3] | Potency [4] | Potency [5] | Potency [6]

O=P1(O)Oc2c(c(-c3ccccc3)cc3ccc4ccccc4c23)-c2c(-c3ccccc3)cc3ccc4ccccc4c3c2O1
inactive: Potency [1] | Potency [2] | Potency [3] | Potency [4] | Potency [5] | Potency [6]

COC(=O)CC1c2ccccc2C(Cc2ccc(OC)cc2)C(C)N1C(=O)OC (stereo not given)
inactive: Potency [1] | Potency [2] | Potency [3] | Potency [4] | Potency [5] | Potency [6]

CCN1C(=O)NC(c2cccs2)C(C(=O)OC)=C1C (stereo not given)
inactive: Potency [1] | Potency [2] | Potency [3] | Potency [4] | Potency [5] | Potency [6]

COC(=O)C1=C(C(=O)OC)[C@@H]2Nc3ccccc3[C@@]23C[C@@H](C(=O)OC)N(C(=O)COCc2ccccc2)C3=N1
inactive: Potency [1] | Potency [2] | Potency [3] | Potency [4] | Potency [5] | Potency [6]

Cc1ccc(C(O)C2=CCCC2=O)cc1 (stereo not given)
inactive: Potency [1] | Potency [2] | Potency [3] | Potency [4] | Potency [5] | Potency [6]

C=CCOC(=O)N[C@H](C(C(=O)OC)=C(C)NCc1ccccc1)c1ccc(Br)cc1
inactive: Potency [1] | Potency [2] | Potency [3] | Potency [4] | Potency [5] | Potency [6]

O=c1n(-c2ccccc2)c(=O)n2n1CC[C@@H]1C(=NOC[C@@H](O)COCc3ccco3)[C@H]3O[C@H]3[C@@H](O)[C@H]12
inactive: Potency [1] | Potency [2] | Potency [3] | Potency [4] | Potency [5] | Potency [6]

CC(=O)OC[C@H]1O[C@@H](ON=C[C@@H](C)[C@H](OCc2ccccc2)C(C)C)[C@@H](OC(C)=O)[C@@H](OC(C)=O)[C@@H]1OC(C)=O
inactive: Potency [1] | Potency [2] | Potency [3] | Potency [4] | Potency [5] | Potency [6]

CC1=CC[C@@H](C)O[C@@]2(C1)C(=O)Nc1ccccc12
inactive: Potency [1] | Potency [2] | Potency [3] | Potency [4] | Potency [5] | Potency [6]

C=CCN1c2ccccc2[C@]23CCC(=O)N(CC4CC4)C2=NC(C(=O)OC)=C(C(=O)OC)[C@H]13
inactive: Potency [1] | Potency [2] | Potency [3] | Potency [4] | Potency [5] | Potency [6]

COC(=O)NC(C(=O)OC)(C(=O)OC)c1ccccc1
inactive: Potency [1] | Potency [2] | Potency [3] | Potency [4] | Potency [5] | Potency [6]

COC(=O)CC=C1c2ccccc2[C@@H](NC(=O)OC)[C@@H]1C
inactive: Potency [1] | Potency [2] | Potency [3] | Potency [4] | Potency [5] | Potency [6]

CC1=CC[C@@H](COc2ccccc2)O[C@@]2(C1)C(=O)Nc1cccc(Br)c12
inactive: Potency [1] | Potency [2] | Potency [3] | Potency [4] | Potency [5] | Potency [6]

COC(=O)C1=C(C(=O)OC)[C@@H]2Nc3ccccc3[C@@]23C[C@@H](C(=O)OC)N(C(=O)Nc2ccc(C(F)(F)F)cc2)C3=N1
inactive: Potency [1] | Potency [2] | Potency [3] | Potency [4] | Potency [5] | Potency [6]

CCN1C(=NCCCCO)NC(c2cccc(C(F)(F)F)c2)C(C(=O)OC)=C1C (stereo not given)
inactive: Potency [1] | Potency [2] | Potency [3] | Potency [4] | Potency [5] | Potency [6]

COC(=O)CC=C[C@@H](C)[C@@H](C=NOC[C@@H](O)[C@H]1O[C@@H]2OC(C)(C)O[C@H]2[C@@H]1O)OC
inactive: Potency [1] | Potency [2] | Potency [3] | Potency [4] | Potency [5] | Potency [6]

C#C[C@@H]1C=C[C@H](Oc2ccc(OC)cc2)[C@H](CO)O1
inactive: Potency [1] | Potency [2] | Potency [3] | Potency [4] | Potency [5] | Potency [6]

C[C@@H]1CC[C@H]2C(=O)N3[C@@H](CC[C@@H](C)[C@@H]3c3ccc(-c4ccco4)cc3)C(=O)N2[C@@H]1c1ccc(-c2ccco2)cc1
inactive: Potency [1] | Potency [2] | Potency [3] | Potency [4] | Potency [5] | Potency [6]

CCOC(=O)CN1C(=O)[C@]2(OCCC=C[C@@H]2C)c2ccccc21
inactive: Potency [1] | Potency [2] | Potency [3] | Potency [4] | Potency [5] | Potency [6]

COC(=O)C1=C(C)[C@@H](O)[C@@H](C)[C@](C)(c2cc(OC)c(C)c(OC)c2COc2ccccc2)O1
inactive: Potency [1] | Potency [2] | Potency [3] | Potency [4] | Potency [5] | Potency [6]

COC(=O)CC=C[C@@H](C)[C@H](OC)c1cc(OC)ccc1Br
inactive: Potency [1] | Potency [2] | Potency [3] | Potency [4] | Potency [5] | Potency [6]

CCOC(=O)NN=C1C[C@@H](O)[C@@H](O)[C@@H]2[C@H]3C(=O)N(c4cccc(Oc5ccccc5)c4)C(=O)[C@@H]3CC[C@@H]12
inactive: Potency [1] | Potency [2] | Potency [3] | Potency [4] | Potency [5] | Potency [6]

Reference: PubChem BioAssay (NCATS)
